Among the data in PubChem BioAssay (NCI) are growth inhibition values, retold here.

This is part of a sample that, as a whole, favours compounds with a hit. Of some 79,000 tested, about 15% had one in any assay. A number with no mark means an inactive call. The source made the active and inactive calls. Cut-off read from the data, not from the text of the source: active = growth inhibition above about 70%; inactive = the rest.

Assay [1] in a line: NCI Yeast Anticancer Drug Screen. Data for the rad50 strain (AID 155).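 Note: 0% = growth of vehicle-only cultures of the same strain.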 To be noted: S. cerevisiae rad50 strain growth inhibition, active compounds read high. The procedure, abridged: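 Relative growth inhibition (compound vs vehicle) was measured in yeast with a defined repair-gene alteration.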
The nature of assay [2]: NCI Yeast Anticancer Drug Screen. Data for the mec2-1 strain (AID 157). Conditions: S. cerevisiae mec2-1 strain, active compounds read high. In outline:
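Yeast mec2-1 mutant treated with compound. Readout: growth inhibition vs vehicle controls.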

Assay [3] in a line: NCI Yeast Anticancer Drug Screen. Data for the sgs1 mgt1 strain (AID 161).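 Note: 0% = growth of cultures given vehicle only.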 To be noted: S. cerevisiae sgs1 mgt1 strain, active compounds read high. In outline:
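Mutant yeast exposed to compound; growth scored against vehicle-only wells.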

Assay [4] can be described thus: NCI Yeast Anticancer Drug Screen. Data for the cln2 rad14 strain (AID 165).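 Note: 0% = growth equal to vehicle treated cultures.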 To be noted: S. cerevisiae cln2 rad14 strain, active compounds read high. In outline:
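cln2 rad14 yeast strain; compound exposure; growth inhibition read vs vehicle controls.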

Assay [5] is described as follows: NCI Yeast Anticancer Drug Screen. Data for the bub3 strain (AID 167). To be noted: S. cerevisiae bub3 mutant strain, active compounds read high. In outline:
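Screening used yeast with an engineered genetic alteration affecting cell cycle control. Compound-exposed cultures were compared with vehicle cultures, and reduced growth was taken as inhibition.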

Assay [6] is described as follows: NCI Yeast Anticancer Drug Screen. Data for the mlh1 rad18 strain (AID 175). To be noted: S. cerevisiae mlh1 rad18 strain growth inhibition, active compounds read high. The procedure, abridged: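 Yeast w/ defined DNA-repair lesions; compound exposure; growth vs vehicle controls → % inhibition.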
[7] abbreviates: at 5.0 µM (retest, dose inferred, filed as 0.5).
The mark [8] stands for this setting: at 50.0 µM (retest, dose inferred, filed as 5.0).

With `Oc1cc(Br)cc2cc(Br)cnc12`, the growth inhibition was 92% (active) in assay [1] (setting [7]); 98% (active) in assay [1] (setting [8]); 84.4% (active) in assay [1] (at 50.0 µM); 89% (active) in assay [2] (setting [7]); 98% (active) in assay [2] (setting [8]); 89.5% (active) in assay [2] (at 50.0 µM). Further, the growth inhibition in assay [3] (setting [7]) is 95% (active); in assay [3] (setting [8]), 98% (active); in assay [3] (at 50.0 µM) it was 80.5% (active); in assay [4] (setting [7]), 96% (active); in assay [4] (setting [8]) it was 96% (active); in assay [4] (at 50.0 µM), 84.8% (active). Besides, the growth inhibition in assay [5] (setting [7]) is 92% (active); in assay [5] (setting [8]), 97% (active); in assay [5] (at 50.0 µM), 85.5% (active); in assay [6] (setting [7]), 96% (active); in assay [6] (setting [8]), 98% (active); in assay [6] (at 50.0 µM), 78.3% (active).
Consider `CC12CCC3C(CCC4CC(O)CCC43C)C1CC1C2=NOC1O` (configuration not stated), for which the growth inhibition in assay [1] (setting [7]) was 0%; in assay [1] (setting [8]), 99% (active); in assay [1] (at 50.0 µM), 25.8%; in assay [2] (setting [7]), -2%; in assay [2] (setting [8]) it was 99% (active); in assay [2] (at 50.0 µM), 18.2%. The growth inhibition is 0% in assay [3] (setting [7]); 99% (active) in assay [3] (setting [8]); 72.2% (active) in assay [3] (at 50.0 µM); -8% in assay [4] (setting [7]); 99% (active) in assay [4] (setting [8]); 21% in assay [4] (at 50.0 µM). The growth inhibition in assay [5] (setting [7]) was -3%; in assay [5] (setting [8]), 99% (active); in assay [5] (at 50.0 µM), 73% (active); in assay [6] (setting [7]) it was -1%; in assay [6] (setting [8]) it was 99% (active); in assay [6] (at 50.0 µM), 56.7%.
With `CN1CC[N+](C)(Cc2ccc(C[N+]3(C)CC[N+](C)(Cc4ccc(CCl)cc4)CC3)cc2)CC1` (configuration not stated), the growth inhibition is 2% in assay [1] (setting [7]); 97% (active) in assay [1] (setting [8]); 99.2% (active) in assay [1] (at 50.0 µM); 4% in assay [2] (setting [7]); 95% (active) in assay [2] (setting [8]); 99.4% (active) in assay [2] (at 50.0 µM). Besides, the growth inhibition was 2% in assay [3] (setting [7]); 83% (active) in assay [3] (setting [8]); 99.4% (active) in assay [3] (at 50.0 µM); -3% in assay [4] (setting [7]); 95% (active) in assay [4] (setting [8]); 98.1% (active) in assay [4] (at 50.0 µM). In addition, the growth inhibition in assay [5] (setting [7]) was 1%; in assay [5] (setting [8]), 98% (active); in assay [5] (at 50.0 µM), 99.5% (active); in assay [6] (setting [7]) it was 2%; in assay [6] (setting [8]), 98% (active); in assay [6] (at 50.0 µM), 99.3% (active).
`Cc1cccc2c1CC1(C2)Cc2c(C)cccc2C1=O` (configuration not stated): the growth inhibition is -3% in assay [1] (setting [7]); 87% (active) in assay [1] (setting [8]); 36.9% in assay [1] (at 50.0 µM); -30% in assay [2] (setting [7]); 78% (active) in assay [2] (setting [8]); 42.1% in assay [2] (at 50.0 µM). Also, the growth inhibition in assay [3] (setting [7]) was -23%; in assay [3] (setting [8]), 68%; in assay [3] (at 50.0 µM), 57.6%; in assay [4] (setting [7]), 26%; in assay [4] (setting [8]) it was 20%; in assay [4] (at 50.0 µM), 55.5%. Also, the growth inhibition in assay [5] (setting [7]) is 21%; in assay [5] (setting [8]), 92% (active); in assay [5] (at 50.0 µM), 70% (active); in assay [6] (setting [7]), -11%; in assay [6] (setting [8]), 52%; in assay [6] (at 50.0 µM) it was 50.4%.
Consider `COc1ccc(CSC(=S)Nc2ccc(SC)c(Cl)c2)cc1`, for which the growth inhibition in assay [1] (setting [7]) was 50%; in assay [1] (setting [8]), 90% (active); in assay [1] (at 50.0 µM) it was 96.4% (active); in assay [2] (setting [7]), 23%; in assay [2] (setting [8]) it was 96% (active); in assay [2] (at 50.0 µM), 98.1% (active). In addition, the growth inhibition in assay [3] (setting [7]) was 62%; in assay [3] (setting [8]) it was 94% (active); in assay [3] (at 50.0 µM), 97% (active); in assay [4] (setting [7]), -10%; in assay [4] (setting [8]), 88% (active); in assay [4] (at 50.0 µM), 94.5% (active). For the same molecule, the growth inhibition in assay [5] (setting [7]) is 16%; in assay [5] (setting [8]) it was 97% (active); in assay [5] (at 50.0 µM) it was 97% (active); in assay [6] (setting [7]), 65%; in assay [6] (setting [8]) it was 94% (active); in assay [6] (at 50.0 µM), 97.9% (active).
With `Cc1cccc(/C=N/Nc2cc(C)nc3ccccc23)n1`, the growth inhibition in assay [1] (setting [7]) was 1%; in assay [1] (setting [8]) it was 2%; in assay [1] (at 50.0 µM) it was 92.7% (active); in assay [2] (setting [7]) it was -3%; in assay [2] (setting [8]) it was -3%; in assay [2] (at 50.0 µM), 37.8%. The growth inhibition was -2% in assay [3] (setting [7]); 35% in assay [3] (setting [8]); 53.6% in assay [3] (at 50.0 µM); 5% in assay [4] (setting [7]); 40% in assay [4] (setting [8]); 53.8% in assay [4] (at 50.0 µM). Further, the growth inhibition in assay [5] (setting [7]) was 2%; in assay [5] (setting [8]) it was 7%; in assay [5] (at 50.0 µM) it was 19.7%; in assay [6] (setting [7]), -1%; in assay [6] (setting [8]), 34%; in assay [6] (at 50.0 µM), 46.4%.
In the case of `O=C1C=CC(=O)c2nc3c(nc21)[nH]c1ccccc13`, the growth inhibition in assay [1] (setting [7]) was -9%; in assay [1] (setting [8]), 91% (active); in assay [1] (at 50.0 µM) it was 95.7% (active); in assay [2] (setting [7]) it was -12%; in assay [2] (setting [8]) it was 94% (active); in assay [2] (at 50.0 µM), 95.4% (active). The growth inhibition is -23% in assay [3] (setting [7]); 95% (active) in assay [3] (setting [8]); 94.7% (active) in assay [3] (at 50.0 µM); -20% in assay [4] (setting [7]); 94% (active) in assay [4] (setting [8]); 93.5% (active) in assay [4] (at 50.0 µM). Also, the growth inhibition in assay [5] (setting [7]) was -41%; in assay [5] (setting [8]), 93% (active); in assay [5] (at 50.0 µM) it was 91.4% (active); in assay [6] (setting [7]), -44%; in assay [6] (setting [8]), 92% (active); in assay [6] (at 50.0 µM), 95.5% (active).
For the molecule `CCOC(=O)c1ccc(C(C)C)cc1`, the growth inhibition is 3% in assay [1] (setting [7]); 96% (active) in assay [1] (setting [8]); 40.5% in assay [1] (at 50.0 µM); 3% in assay [2] (setting [7]); 100% (active) in assay [2] (setting [8]); 79.6% (active) in assay [2] (at 50.0 µM). For the same molecule, the growth inhibition in assay [3] (setting [7]) is 3%; in assay [3] (setting [8]), 94% (active); in assay [3] (at 50.0 µM), 55.5%; in assay [4] (setting [7]), -1%; in assay [4] (setting [8]), 97% (active); in assay [4] (at 50.0 µM) it was 21.6%. Besides, the growth inhibition was 4% in assay [5] (setting [7]); 99% (active) in assay [5] (setting [8]); 84.3% (active) in assay [5] (at 50.0 µM); 4% in assay [6] (setting [7]); 96% (active) in assay [6] (setting [8]); 62.1% in assay [6] (at 50.0 µM).
Take `c1ccc(CC(Cc2ccccc2)c2cccnc2)cc1`: the growth inhibition in assay [1] (setting [7]) was 18%; in assay [1] (setting [8]) it was 84% (active); in assay [1] (at 50.0 µM), 98.7% (active); in assay [2] (setting [7]), 21%; in assay [2] (setting [8]), 62%; in assay [2] (at 50.0 µM), 98.3% (active). Also, the growth inhibition in assay [3] (setting [7]) is 35%; in assay [3] (setting [8]) it was 89% (active); in assay [3] (at 50.0 µM), 98.7% (active); in assay [4] (setting [7]), 34%; in assay [4] (setting [8]), 66%; in assay [4] (at 50.0 µM) it was 97.9% (active). Further, the growth inhibition in assay [5] (setting [7]) was 43%; in assay [5] (setting [8]), 88% (active); in assay [5] (at 50.0 µM), 99% (active); in assay [6] (setting [7]) it was 25%; in assay [6] (setting [8]), 84% (active); in assay [6] (at 50.0 µM), 98.3% (active).
